Screens deposited in PubChem BioAssay by several laboratories.
The list is not random: actives were taken first. Their share in the collection is about 4.5%.
Mdm2 MdmX PPI = inhibitors of human Mdm2-MdmX association, primary screen, cell-based, luminescence, split luciferase, SaOS-2, uHTS; AID 485346, 2010; 330,000 compounds, 3% hits; Protein Mdm4 (Homo sapiens) + E3 ubiquitin-protein ligase Mdm2 (Homo sapiens), …; inhibition, % at 8 µM; SaOS-2 split-luciferase Mdm2/MdmX complementation;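 active = inhibition of at least 50% at 8 µM in the primary screen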
CSC inhib = cancer stem cell viability inhibitors, primary screen, luminescence; AID 2717, 2010; inhibition, % at 7.5 µM; 300,000 compounds, 1.1% hits; cancer stem cell-like cells viability; in the data active = inhibition above about 75%; tested in HMLE shEcad cells
Gli-Sufu antag = Gli-Sufu pathway antagonists, primary screen, luciferase luminescence, Sufu-KO-LIGHT cells, uHTS | inhibition, % at 5 µM | 340,000 compounds, 0.74% hits | Sufu-KO-LIGHT fibroblasts, Gli luciferase reporter luminescence;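 active = inhibition above about 55%, limit read from the data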;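 also: 0% = DMSO-treated cells and 100% = wells with medium but no cells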
697 NFkB inh = inhibitors of PMA/ionomycin-induced NF-kB reporter, 697 cells, primary screen, B-cell NF-kB inhibitor project, cell-based, luminescence, uHTS | 697 B-cell NF-kB luciferase reporter, 16 h | inhibition, % at 4 µM | 330,000 compounds, 0.33% hits | AID 435022, 2010; in the data active = inhibition above about 35%
Jurkat NFkB inh = inhibitors of induced NF-kB luciferase reporter, primary screen, TCR NF-kB activation inhibitor project, cell-based, luminescence, uHTS; Jurkat, PMA/ionomycin-induced NF-kB luciferase reporter; inhibition, % at 4 µM; 330,000 compounds, 0.53% hits; in the data active = inhibition above about 50%
aSyn 5UTR inh = MLPCN primary screen, SNCA 5' untranslated region; alpha-synuclein 5'UTR reporter, inhibitor activity; inhibition, % (tested at 7.5 µM); 300,000 compounds, 0.82% hits; in the data active = inhibition above about 60%;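 also: H4 neuroglioblastoma cells stably carrying SNCA 5'UTR luciferase fusion; 0% = DMSO wells and 100% = positive control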
Mdm2-MdmX conf = Mdm2-MdmX complex disruptors, retested hits, confirmation, luminescence, single concentration. shares compounds with Mdm2 MdmX PPI. Mdm2-MdmX binding, luminescent assay. inhibition, % at 8 µM. 10,000 compounds, 55% hits. AID 489028, 2010; in the data active = inhibition above about 40%
Full FLuc ctr = full-length luciferase signal inhibition, confirmation, counter-screen for Mdm2/MdmX interaction inhibitor project, cell-based, single concentration, SaOS-2. shares compounds with Mdm2 MdmX PPI. SaOS-2 full-length luciferase counterscreen, luminescence. inhibition, % at 8 µM. 6,200 compounds, 77% hits. AID 504607, 2011;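 active = mean inhibition at 8 µM reaching about 37%, which flags the compound as non-specific, limit read from the data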;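 also: p53-null SaOS-2 cells with luciferase driven by a doxycycline-inducible promoter; compound on cells about two nights before reading with doxycycline added after day one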
An asterisk follows results filed as active.

COc1ccc(S(=O)(=O)N(CC(=O)NCC2CCCO2)C2CCCCC2)cc1OC (centres undefined) was read as Mdm2 MdmX PPI 11.2, CSC inhib -8.9, Gli-Sufu antag -10.7, 697 NFkB inh -9.3, Jurkat NFkB inh -18.8 and aSyn 5UTR inh 4.0.
For Brc1ccc(-c2noc3c2-c2nc(C4CCCCC4)sc2CC3)cc1 the results were Mdm2 MdmX PPI -15.8, CSC inhib 0.3, Gli-Sufu antag -7.3, 697 NFkB inh 22.5, Jurkat NFkB inh 0.1 and aSyn 5UTR inh 0.7.
For [O-]C1=N/[N+](=C/c2ccccc2Cl)CC1 the results were Mdm2 MdmX PPI 28.4, CSC inhib -9.9, Gli-Sufu antag 2.6, 697 NFkB inh 1.3, Jurkat NFkB inh 7.8 and aSyn 5UTR inh 6.3.
Screening Cc1cccc(C(O)(C(=O)NNc2ccc3ccccc3n2)c2cccc(C)c2)c1 returned Mdm2 MdmX PPI 53.2*, Gli-Sufu antag -3.2, 697 NFkB inh -14.0, Jurkat NFkB inh 11.1, aSyn 5UTR inh -20.1 and Mdm2-MdmX conf 31.1.
O=C(O)c1cc(-c2cccc(Cl)c2)nc2nc(N3CCCCC3)sc12 was read as Mdm2 MdmX PPI -8.3, CSC inhib -0.1, Gli-Sufu antag -10.5, 697 NFkB inh -10.7, Jurkat NFkB inh -4.0 and aSyn 5UTR inh -4.5.
`O=C(CCN1C(=O)/C(=C/c2ccccc2)SC1=S)NCCc1ccc(O)cc1` gave Mdm2 MdmX PPI 98.3*, CSC inhib 21.1, Gli-Sufu antag -11.1, 697 NFkB inh -23.5, Jurkat NFkB inh 12.9, aSyn 5UTR inh 0.5, Mdm2-MdmX conf 87.7* and Full FLuc ctr 59.8*.
`COC(=O)c1ccc2c(=O)n(-c3ccccc3F)c(=S)[nH]c2c1` gave Mdm2 MdmX PPI -38.7, CSC inhib 0.2, Gli-Sufu antag 4.7, 697 NFkB inh -10.0, Jurkat NFkB inh -0.6 and aSyn 5UTR inh -28.5.
For Cc1ccc2c(c1)C(c1ccc([N+](=O)[O-])cc1)=NNC(c1ccc(Br)cc1)=N2 the results were Mdm2 MdmX PPI 71.4*, CSC inhib 14.1, Gli-Sufu antag 4.9, 697 NFkB inh 13.2, Jurkat NFkB inh 1.2, aSyn 5UTR inh -27.1 and Mdm2-MdmX conf -2.8.
For Cn1c(=O)oc2cc(S(=O)(=O)N3CCC(C(=O)NCc4ccccc4Cl)CC3)ccc21 the results were Mdm2 MdmX PPI 51.0*, CSC inhib -16.3, Gli-Sufu antag 0.4, 697 NFkB inh 6.9, Jurkat NFkB inh 20.4, aSyn 5UTR inh 12.3 and Mdm2-MdmX conf -20.9.
Screening CN(C)CCCn1c(=O)n(CCc2ccccc2)c(=O)c2c3c(sc21)CCCCC3 returned Mdm2 MdmX PPI 77.0*, CSC inhib 3.5, Gli-Sufu antag 12.3, 697 NFkB inh -16.9, Jurkat NFkB inh 10.9, aSyn 5UTR inh -45.4 and Mdm2-MdmX conf 32.0.
Screening CCOC(=O)c1sc(NC(=O)c2cc(-c3ccc(C)cc3)nc3ccccc23)c(C#N)c1C returned Mdm2 MdmX PPI 76.0*, CSC inhib 49.3, Gli-Sufu antag 41.3, 697 NFkB inh -16.9, Jurkat NFkB inh 0.4, aSyn 5UTR inh -6.5, Mdm2-MdmX conf 92.5* and Full FLuc ctr 50.3*.
Screening COc1ccc2[nH]c(C(=O)N(C)Cc3ccccc3)c(C)c2c1 returned Mdm2 MdmX PPI -6.7, CSC inhib -14.2, Gli-Sufu antag 4.1, 697 NFkB inh -14.5, Jurkat NFkB inh -26.0 and aSyn 5UTR inh -12.2.
`CCOc1ccc(Br)cc1CNc1ccc2c(c1)OCCO2` gave Mdm2 MdmX PPI 9.9, CSC inhib 26.0, Gli-Sufu antag -0.2, 697 NFkB inh 10.3, Jurkat NFkB inh -0.2 and aSyn 5UTR inh -28.6.
`COc1ccc(-c2cc(=O)oc3cc(O)ccc23)cc1` gave Mdm2 MdmX PPI 62.8*, CSC inhib 8.9, Gli-Sufu antag -0.7, 697 NFkB inh 4.7, Jurkat NFkB inh -9.9, aSyn 5UTR inh 5.6, Mdm2-MdmX conf 46.0* and Full FLuc ctr 40.4*.
For CCOc1ncccc1C(=O)Nc1ccc(C(=O)Nc2ccc(OC)cc2)cc1 the results were Mdm2 MdmX PPI 71.9*, Gli-Sufu antag 3.6, 697 NFkB inh 4.2, Jurkat NFkB inh -2.5 and Mdm2-MdmX conf 22.4.
Screening CC(=O)c1ccc(NC(=O)C(C)Sc2nnc3ccccn23)cc1 (centres undefined) returned Mdm2 MdmX PPI 15.6, CSC inhib -15.5, Gli-Sufu antag 2.0, 697 NFkB inh 10.5 and Jurkat NFkB inh -3.4.
For COc1cc(/C=C/C(=O)OCC(=O)N2CCN(S(=O)(=O)c3ccc(C)cc3C)CC2)cc(Cl)c1OC the results were Mdm2 MdmX PPI 2.9, Gli-Sufu antag 2.3, 697 NFkB inh 9.7 and Jurkat NFkB inh 6.2.
Screening COc1ccc(C2C3=C(CC(C)(C)CC3=O)Oc3ncn(CC(C)C)c(=N)c32)cc1 (centres undefined) returned Mdm2 MdmX PPI 13.9, CSC inhib 23.2, Gli-Sufu antag -1.4, 697 NFkB inh 10.5, Jurkat NFkB inh -13.6 and aSyn 5UTR inh -4.0.
NC1=NC[C@H](Cc2ccccc2)N1CCc1cc(C(F)(F)F)cc(C(F)(F)F)c1 was read as Mdm2 MdmX PPI 63.2*, CSC inhib 2.9, Gli-Sufu antag 23.9, 697 NFkB inh 0.0, Jurkat NFkB inh 4.1, aSyn 5UTR inh -6.2 and Mdm2-MdmX conf 24.4.
O=C(NC(=S)/C(=C1\CCCCCN1)[N+](=O)[O-])c1ccccc1 was read as Mdm2 MdmX PPI 85.0*, CSC inhib -0.3, Gli-Sufu antag 17.8, 697 NFkB inh -222.0, Jurkat NFkB inh -65.3, Mdm2-MdmX conf 79.4* and Full FLuc ctr 142.1*.
`CC(=O)c1c(C)[nH]c(C(=O)OCC(=O)Nc2cc(C(F)(F)F)ccc2N2CCOCC2)c1C` gave Mdm2 MdmX PPI 51.1*, CSC inhib -4.7, Gli-Sufu antag 0.3, 697 NFkB inh -2.2, Jurkat NFkB inh 13.5, aSyn 5UTR inh 29.9 and Mdm2-MdmX conf 31.8.
